Counter-ions that a name gives are not always drawn.
Legend:
[1] = test system: CLZ3 (HCA2 human fibroblast dual HR-NHEJ reporter); test: NHEJ repair efficiency (GFP+ cells) relative to control (log10 fold); higher = more non-homologous end joining; conditions: 5 µM; doxycycline 0.5 ug/mL
[2] = test system: CLZ3 (HCA2 human fibroblast dual HR-NHEJ reporter); test: HR repair efficiency (tdTomato+ cells) relative to control (log10 fold); higher = more homologous recombination; conditions: 5 µM; doxycycline 0.5 ug/mL
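Wherever HR repair efficiency (tdTomato+ cells) relative to control is given: compound given one day before doxycycline, which switches on I-SceI endonuclease expression to create double-strand breaks within the integrated reporter.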
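Wherever NHEJ repair efficiency (GFP+ cells) relative to control is given: compound given one day ahead of doxycycline, which switches on I-SceI endonuclease to cut the chromosomally integrated reporter and create DSBs.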

| Structure (SMILES) | NHEJ repair efficiency (log10) [1] | HR repair efficiency (log10) [2] |
| --- | --- | --- |
| COc1cc2c(cc1OC)[C@@H](Cc1ccc(Oc3cc(C[C@@H]4c5cc(OC)c(OC)cc5CCN4C)ccc3O)cc1)N(C)CC2 [Dauricine] | -0.0332 | -0.294 |
| COc1ccc(/C=C/c2cc(O)cc(O[C@@H]3O[C@H](CO)[C@@H](O)[C@H](O)[C@H]3O)c2)cc1 [Desoxyrhaponticin] | 0.161 | 0.245 |
| C[C@@]12C[C@H](c3ccoc3)O[C@@]13C[C@H](OC3=O)[C@H]1[C@H]2C[C@@H]2C[C@H]1C(=O)O2 [Diosbulbin B] | -0.0688 | 0.0545 |
| C/C=C1\[C@H]2C=C(C)C[C@]1(N)c1ccc(=O)[nH]c1C2 [Huperzine-A] | 0.0591 | 0.0391 |
| COc1cc2ccc(=O)oc2c(O[C@@H]2O[C@H](CO)[C@@H](O)[C@H](O)[C@H]2O)c1O [Fraxin;Fraxoside; Paviin] | 0.0655 | 0.0876 |
| C=C[C@H]1[C@H](O[C@@H]2O[C@H](CO)[C@@H](O)[C@H](O)[C@H]2O)OC=C(C(=O)OC)[C@H]1CCOC(=O)c1cc(O)c(O)c(O)c1 [Cornuside] | 0.0361 | 0.162 |
| O=c1c(O[C@@H]2O[C@H](CO)[C@@H](O)[C@H](O)[C@H]2O)c(-c2ccc(O)cc2)oc2cc(O)cc(O)c12 [Astragalin] | -0.0677 | 0.0112 |
| CC1(C)[C@@H](O)CC[C@]2(C)[C@H]3C(=O)C=C4[C@@H]5C[C@@](C)(C(=O)O)CC[C@]5(C)CC[C@@]4(C)[C@]3(C)CC[C@@H]12 [Glycyrrhetinic Acid] | 0.0065 | 0.158 |
| C/C=C(/C)C(=O)O[C@@H]1[C@H](OC(=O)CC(C)C)c2c(ccc3ccc(=O)oc23)OC1(C)C [Praeruptorin C] | -0.0108 | 0.00182 |
| O=C(O)c1cc(O)c(O)c(O)c1 [Gallic acid] | 0.0481 | -0.11 |
| COc1ccc(-c2oc3c(CC=C(C)C)c(O[C@@H]4O[C@H](CO)[C@@H](O)[C@H](O)[C@H]4O)cc(O)c3c(=O)c2O[C@@H]2O[C@@H](C)[C@H](O)[C@@H](O)[C@H]2O[C@@H]2O[C@@H](C)[C@H](O)[C@@H](O)[C@H]2O)cc1 [Epimedin C] | -0.0776 | -0.0883 |
| C/C=C(/C)C(=O)O[C@H]1[C@@H](OC(=O)CC(C)C)c2c(ccc3ccc(=O)oc23)OC1(C)C [Praeruptorin E] | -0.0864 | -0.0529 |
| C[C@@]12C[C@@]3(O)O[C@@H](O1)[C@]1(COC(=O)c4ccccc4)[C@H]3C[C@@]12O[C@@H]1O[C@H](CO)[C@@H](O)[C@H](O)[C@H]1O [Paeoniflorin] | 0.122 | 0.213 |
| CC(C)(O)CCc1c(O)cc(O)c2c(=O)c(O)c(-c3ccc(O)cc3)oc12 [Noricaritin] | -0.112 | -0.128 |
| COc1cc(C[C@@H](CO[C@@H]2O[C@H](CO)[C@@H](O)[C@H](O)[C@H]2O)[C@H](CO[C@@H]2O[C@H](CO)[C@@H](O)[C@H](O)[C@H]2O)Cc2ccc(O)c(OC)c2)ccc1O [Secoisolariciresinol Diglycoside] | 0.00786 | 0.0805 |
| CC(=O)OC(C)C(C)C(=O)OCC12C3CC(C)(C)[C@H](O[C@@H]1C[C@]1(C)C3=CCC3C4(C)CCC(O[C@@H]5O[C@H](C(=O)O)[C@@H](O[C@H]6O[C@H](CO)[C@@H](O)[C@H](O)[C@H]6O)[C@H](O)[C@H]5O[C@@H]5OC[C@@H](O)[C@H](O)[C@H]5O)[C@](C)(CO)C4CCC31C)C2O (some centres undefined) [Sodium Aescinate] | 0.101 | 0.0537 |
| C[C@H](CC(=O)C[C@@H](C)[C@H]1C[C@H](O)[C@@]2(C)C3=C(C(=O)C[C@]12C)[C@@]1(C)CCC(=O)C(C)(C)[C@@H]1C[C@@H]3O)C(=O)O [Ganoderic Acid A] | 0.0922 | 0.159 |
| OC[C@@H]1O[C@@H](OC[C@H]2O[C@@H](OC/C=C/c3ccccc3)[C@H](O)[C@@H](O)[C@@H]2O)[C@H](O)[C@H]1O [Rosarin] | 0.0801 | 0.118 |
| O=C(OCC1=C[C@@H](O)[C@@H]2C=CO[C@@H](O[C@@H]3O[C@H](CO)[C@@H](O)[C@H](O)[C@H]3O)[C@H]12)c1ccc(O)cc1 [Agnuside] | -0.062 | 0.106 |
| CC(C)=CCC[C@](C)(O[C@@H]1O[C@H](CO[C@@H]2O[C@@H](CO)[C@H](O)[C@H]2O)[C@@H](O)[C@H](O)[C@H]1O)[C@H]1CC[C@]2(C)[C@@H]1[C@H](O)C[C@@H]1[C@@]3(C)CC[C@H](O[C@@H]4O[C@H](CO)[C@@H](O)[C@H](O)[C@H]4O[C@@H]4O[C@H](CO)[C@@H](O)[C@H](O)[C@H]4O)C(C)(C)[C@@H]3CC[C@]12C [Ginsenoside Rc] | 0.0541 | 0.0964 |
| COc1cc(O)c2c(=O)c(-c3ccc(O)cc3)coc2c1 [Prunusetin] | -0.0809 | -0.16 |
| COc1cc2c(cc1O)CC[n+]1cc3c(OC)c(OC)ccc3cc1-2 [Jateorrhizine] | -0.216 | -0.189 |
| C[C@H]1O[C@@H](O[C@H]2CC[C@@]3(C)[C@@H](CC[C@]4(C)[C@@H]3C=CC3=C5CC(C)(C)CC[C@]5(CO)[C@H](O)C[C@]34C)[C@]2(C)CO)[C@H](O)[C@@H](O[C@@H]2O[C@H](CO)[C@@H](O)[C@H](O)[C@H]2O)[C@H]1O [Saikosaponin B2] | 0.0489 | 0.123 |
| CC(C)C(C)C(O)C(O)C(C)C1CCC2C3COC(=O)C4CC(O)C(O)CC4(C)C3CCC12C (centres undefined) [Brassinolide] | -0.122 | -0.073 |

| Structure (SMILES) | NHEJ repair efficiency (log10) [1] | HR repair efficiency (log10) [2] |
| --- | --- | --- |
| O=c1cc(-c2ccc(O)c(-c3c(O)cc(O)c4c(=O)cc(-c5ccc(O)cc5)oc34)c2)oc2cc(O)cc(O)c12 [Amentoflavone] | 0.0928 | 0.0831 |
| CC1(C)CC[C@]2(C(=O)O)CCC3=C([C@@H](CCl)C[C@@H]4[C@@]5(C)C[C@H](O)[C@H](O)[C@@](C)(C(=O)O)[C@@H]5CC[C@@]34C)[C@@H]2C1 [Senegenin] | -0.0514 | -0.031 |
| Oc1cc(O)c2cc(O)c(-c3ccc(O)c(O)c3)[o+]c2c1 [Cyanidin Chloride] | -0.0642 | 0.00943 |
| COc1cc(C2Oc3ccc(C4Oc5cc(O)cc(O)c5C(=O)C4O)cc3OC2CO)ccc1O (centres undefined) [Iso-Silybin] | -0.138 | -0.241 |
| Cc1ccc(C(C)C)cc1O [Carvacrol] | -0.132 | -0.173 |
| COc1ccc(-c2cc(=O)c3c(O)cc(O)c(-c4cc(-c5cc(=O)c6c(O)cc(OC)cc6o5)ccc4OC)c3o2)cc1 [Sciadopitysin] | 0.0652 | 0.234 |
| C[C@H](CCC(=O)O)[C@H]1CC[C@H]2[C@@H]3[C@H](O)C[C@@H]4C[C@H](O)CC[C@]4(C)[C@H]3C[C@H](O)[C@]12C [Cholic acid] | -0.0347 | -0.0733 |
| C[C@@H]1O[C@@H](Oc2cc(O)c3c(=O)c(O[C@@H]4O[C@@H](C)[C@H](O)[C@@H](O)[C@H]4O)c(-c4ccc(O)cc4)oc3c2)[C@H](O)[C@H](O)[C@H]1O [Kaempferitrin] | 0.0262 | 0.0294 |
| CC(C)=CCc1cc2c(cc1O)oc(=O)c1c3ccc(O)cc3oc21 [Psoralidin] | 0.31 | -0.0999 |
| O=c1c(-c2ccc(O)c(O)c2)coc2c([C@@H]3O[C@H](CO)[C@@H](O)[C@H](O)[C@H]3O)c(O)ccc12 [3-Hydroxy Puerarin] | -0.187 | -0.112 |
| O=c1cc(-c2ccc(O)cc2)oc2cc(O)c([C@@H]3O[C@H](CO)[C@@H](O)[C@H](O)[C@H]3O)c(O)c12 [Isovitexin] | 0.0409 | 0.0479 |
| CC(C)=CCC[C@](C)(O[C@@H]1O[C@H](CO)[C@@H](O)[C@H](O)[C@H]1O)[C@H]1CC[C@]2(C)[C@@H]1[C@H](O)C[C@@H]1[C@@]3(C)CC[C@H](O)C(C)(C)[C@@H]3[C@@H](O[C@@H]3O[C@H](CO)[C@@H](O)[C@H](O)[C@H]3O[C@@H]3OC[C@@H](O)[C@H](O)[C@H]3O)C[C@]12C [Notoginsenoside R1] | -0.0455 | 0.0156 |
| COc1ccc([C@@H]2OC[C@H]3[C@@H]2CO[C@@H]3c2ccc3c(c2)OCO3)cc1OC [Fargesin] | 0.0593 | 0.116 |
| CC1(C)CC[C@]2(C(=O)O)CCC3=C([C@@H](CCl)C[C@@H]4[C@@]5(C)C[C@H](O)[C@H](O)[C@@](C)(C(=O)O)[C@@H]5CC[C@@]34C)[C@@H]2C1 [Tenuigenin] | 0.0402 | 0.0517 |
| C[C@H](CCC(=O)NCCS(=O)(=O)O)[C@H]1CC[C@H]2[C@@H]3C[C@H](O)[C@@H]4C[C@H](O)CC[C@]4(C)[C@H]3CC[C@]12C [Taurohyodeoxycholic Acid] | 0.0397 | 0.133 |
| CC(=O)OCC1=C[C@@H]2OC(=O)C3=CO[C@@H](O[C@@H]4O[C@H](CO)[C@@H](O)[C@H](O)[C@H]4O)[C@H]1[C@@H]32 [Asperuloside] | 0.0752 | 0.1 |
| N[C@@H](Cc1ccc(O)c(O)c1)C(=O)O [Levodopa] | 0.0328 | 0.0905 |
| O=c1c(-c2ccc(O)cc2)coc2cc(O)cc(O)c12 [Genistein] | -0.0971 | -0.179 |
| COc1ccc(C2OCC3C(c4cc(OC)c(OC)c(OC)c4)OCC23)cc1OC (centres undefined) [Magnolin] | -0.0599 | -0.00542 |
| O=C(C=Cc1ccc(O)c(O)c1)O[C@@H]1C[C@@](O)(C(=O)O)C[C@@H](O)[C@@H]1O [5-Caffeoylquinic Acid] | -0.0761 | -0.0365 |
| OCC1=C[C@@H](O)[C@@H]2C=CO[C@@H](O[C@@H]3O[C@H](CO)[C@@H](O)[C@H](O)[C@H]3O)[C@H]12 [Aucubin] | 0.0297 | 0.121 |
| O=c1ccc2ccc(O)cc2o1 [Umbelliferone] | 0.115 | 0.269 |
| Cc1nc(C)c(C)nc1C [Ligustrazine hydrochloride] | 0.0819 | 0.079 |
